# Test results: PubChem BioAssay AID463213 (Sanford-Burnham Center for Chemical Genomics, 2010)
# Screen size: about 7,400 compounds; about 4,100 (55%) were called active. The set was probably picked from earlier hits. Not all results are given here. Unmarked numbers belong to inactive results.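 Rule for the calls: active = inhibition of yeast growth at or above a set limit in either of two repeat tests at 20 µM; inactive = the rest.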
# Test: tim10-1 ts yeast growth inhibition, retested – single concentration, luminescence, S. cerevisiae, confirmation (AID 463213)
# Settings: S. cerevisiae tim10-1 ts strain growth, BacTiter-Glo, 24 h; at 20 µM; stronger effect = higher value
row,Compound,inhibition
1,COc1cccc(N2C(=O)NC(=O)/C(=C\c3ccc([N+](=O)[O-])s3)C2=O)c1,76.5% (active)
2,O=C1NC(=O)N(c2ccccc2)C(=O)/C1=C/c1ccc([N+](=O)[O-])s1,75.3% (active)
3,CCCCCn1c(=O)c(C(=O)Nc2c(C)n(C)n(-c3ccccc3)c2=O)c(O)c2ccccc21,6.15%
4,N#CC1=C(N)Oc2c(c(=O)oc3ccccc23)C1c1ccccc1OC(=O)c1cccs1 (stereo not given),22.8%
5,Cc1nc2ccccn2c1P(=S)(N1CCCCC1)N1CCCCC1,38.4% (active)
